This passage reports binding (percent of control) results from PubChem BioAssay AID588358 (NMMLSC, 2011).

Among all 310,000 compounds or so, about 1,500 (0.48%) were called active. The entries come from a sample that favours actives as a whole. Unmarked numbers belong to inactive results.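 The calls were made as follows: active = binding more than 3 SD below its plate's average and above zero; inconclusive = below that plate limit but binding exactly zero; inactive = the rest.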

This experiment deals with Desmoglein-3 (Homo sapiens) (UniProt P32926). Put plainly: blockers of anti-DSG3 scFv binding – biochemical, bead-based, flow cytometry, scFv-GFP, primary screen (AID 588358).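 Also: hits lower antibody fragment binding to DSG3.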 Particulars: DSG3-coupled beads, at 10 µM, active compounds read low.
Sequence of Desmoglein-3 (Homo sapiens) (P32926 whole entry, looked up, the tested form may be a part): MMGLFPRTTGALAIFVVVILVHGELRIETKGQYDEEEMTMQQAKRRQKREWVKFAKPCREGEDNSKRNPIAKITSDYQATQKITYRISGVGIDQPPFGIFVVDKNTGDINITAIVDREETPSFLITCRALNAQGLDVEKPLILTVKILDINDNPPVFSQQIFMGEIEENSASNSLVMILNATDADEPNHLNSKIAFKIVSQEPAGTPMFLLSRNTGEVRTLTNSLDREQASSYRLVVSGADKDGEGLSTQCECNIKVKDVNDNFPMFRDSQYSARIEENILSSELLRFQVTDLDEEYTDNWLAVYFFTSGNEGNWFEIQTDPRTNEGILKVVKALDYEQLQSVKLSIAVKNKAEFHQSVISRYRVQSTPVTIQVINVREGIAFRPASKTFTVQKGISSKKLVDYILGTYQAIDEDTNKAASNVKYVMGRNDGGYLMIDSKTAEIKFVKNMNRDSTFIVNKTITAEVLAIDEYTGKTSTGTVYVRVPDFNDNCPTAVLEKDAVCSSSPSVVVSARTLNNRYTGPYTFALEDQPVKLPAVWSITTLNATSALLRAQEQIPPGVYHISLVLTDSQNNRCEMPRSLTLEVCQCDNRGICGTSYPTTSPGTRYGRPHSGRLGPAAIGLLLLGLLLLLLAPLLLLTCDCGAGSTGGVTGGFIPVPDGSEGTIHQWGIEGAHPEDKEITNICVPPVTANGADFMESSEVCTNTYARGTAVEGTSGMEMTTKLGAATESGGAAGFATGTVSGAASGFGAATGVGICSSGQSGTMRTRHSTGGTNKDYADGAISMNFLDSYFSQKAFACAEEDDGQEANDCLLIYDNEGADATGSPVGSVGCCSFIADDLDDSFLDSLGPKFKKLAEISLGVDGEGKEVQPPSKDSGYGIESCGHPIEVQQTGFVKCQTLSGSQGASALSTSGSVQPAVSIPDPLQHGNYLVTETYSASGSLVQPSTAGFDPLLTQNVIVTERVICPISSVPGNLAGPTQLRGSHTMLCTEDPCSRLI
Consider `N#CCCN(C(=O)Nc1ccc(Cl)c(Cl)c1)C1CCCCC1`, for which the binding (percent of control) was 105%. Next, `Cc1ccc2c(cnn2C(=O)CCC(=O)NC2CCCC2)c1`: 53% (active); `Nc1nc(SCC(=O)N2CCN(S(=O)(=O)c3ccc(Cl)cc3)CC2)n[nH]1`: 104%; `COc1ccc(CN2C(=O)C(CC(=O)NCc3cccc4ccccc34)CC(C(=O)N3CCOCC3)=C2C)cc1` (centres undefined): 102%. Then `CCCCCCn1c(=O)n2n(c1=O)C[C@]1(OC(=O)NCc3ccc(OC)c(OC)c3)CN(S(=O)(=O)c3ccc(C)cc3)C[C@]1(O)C2`, with 108%; and `COc1cccc(/C=N/Nc2ccc(Cl)nn2)c1`, with 98.6%. For the compound `COc1cccc(/C=C2\SC(=S)N(CCCC(=O)N3CCOCC3)C2=O)c1`, the binding (percent of control) was 99.8%. Then `Cc1onc(-c2ccccc2)c1-c1nnc(COC(=O)c2ccc(N(C)C)cc2)o1`, with 109%; and `Cc1ccc(S(=O)(=O)N2CCCCC2)cc1NC(=O)c1cccnc1`, with 103%. Next, `Cc1[nH]c2ccccc2c1C(=O)C(=O)NCc1nnnn1-c1cccc(F)c1`: 110%; `Cc1cc(C)n(-c2ccc(C(=O)O)cc2[N+](=O)[O-])n1`: 102%; `C/C(=N/NC(=S)Nc1ccccc1)c1ccc2c(c1)OCO2`: 98.1%. For `CCOC(=O)c1sc(NC(=O)C(CC)Sc2nccn2C)nc1C` (centres undefined), the binding (percent of control) is 83.3% (active).

Take `O=C(CSc1ccc(C(F)(F)F)cc1[N+](=O)[O-])NCCOc1ccccc1`: the binding (percent of control) was 87.7% (active). Regarding `CSc1ncccc1C(=O)N1CCCC(Nc2ccc(F)c(F)c2)C1` (centres undefined), the binding (percent of control) was 104%. Then `CCC(=O)Nc1ccc(C(=O)NNC(=O)c2ccc(Cl)cc2)cc1`, with 103%; and `O=C(CC(CC(=O)c1ccccc1)c1ccco1)c1ccccc1`, with 99.4%. Then `CC(C)CNS(=O)(=O)c1ccc(C(=O)Nc2ccc3c(c2)OCO3)cc1`, with 85.2%.

Consider `COC(=O)[C@H]1C[C@H](OC(=O)NCc2ccccc2)[C@@]2(O)CN(S(=O)(=O)c3ccc(C)cc3)CC2[C@H]1C(=O)OC` (some centres undefined), for which the binding (percent of control) is 110%. Then `Cc1cc(C)n(-c2ccc(Cl)c(C(=O)O)n2)n1`, with 56.1% (active); and `C=CCn1c2ccccc2c2nnc(SC(CC)C(=O)Nc3nc(C)c(C(=O)OCC)s3)nc21` (centres undefined), with 93.3%. Next, `CN(C(=O)COC(=O)c1cc(-c2ccco2)nc2ccccc12)C1CCS(=O)(=O)C1` (centres undefined): 59.4% (active); `CC(C)[C@H](NC(=O)c1ccccc1F)C(=O)Nc1cccc(S(=O)(=O)N2CCOCC2)c1`: 107%.

Regarding `O=S(=O)(c1ccc(Cl)cc1)c1nc(-c2ccccc2F)oc1NCCN1CCOCC1`, the binding (percent of control) was 103%. Regarding `CN(C)S(=O)(=O)c1cccc(-c2nn(-c3ccccc3)cc2/C=C2\SC(=S)N(CC(=O)O)C2=O)c1`, the binding (percent of control) was 34.1% (active). As to `Cc1coc2c(O)cc3c(c12)OC1(N2CCCCC2)C(=O)NCCCC31` (centres undefined), the binding (percent of control) is 62.7% (active). Next, `COc1cccc(NC(=O)CN(C)C(=O)c2ccccc2CCc2ccccc2)c1`: 108%; `CCOC(=O)c1c(S(=O)(=O)NCC(=O)Nc2ccc(C)cc2)c(C)n(C)c1C`: 97.8%. Take `Cc1ccc(NC(=O)CN(C)Cc2ccc(F)cc2)c([N+](=O)[O-])c1`: the binding (percent of control) was 93.5%.

For `COc1ccc(-c2nc(CS(=O)CC(=O)NCc3ccccn3)c(C)o2)cc1` (centres undefined), the binding (percent of control) was 17.1% (active). Next, `COCCCN1C(=O)C(CC(=O)NCc2cccs2)CC(C(=O)N2CCOCC2)=C1C` (centres undefined): 99.9%. On to `COc1ccc(CCC(=O)N2CCN(S(=O)(=O)c3ccc(OC)cc3)CC2)cc1`, for which the binding (percent of control) is 96.6%. For the compound `NS(=O)(=O)c1ccc(NC(=O)COC(=O)CCc2c[nH]c3ccccc23)cc1`, the binding (percent of control) is 96.4%.

Turning to `Cc1ccc(S(=O)(=O)N2CCOCC2)cc1NC(=O)c1ccncc1`, the binding (percent of control) was 96.3%. Then `CCOc1cc(C2C(C(=O)c3ccco3)=C(O)C(=O)N2Cc2ccccc2)ccc1O` (centres undefined), with 104%; and `CN(C)C(CNC(=O)c1cc(Br)c(Br)s1)c1ccco1` (centres undefined), with 99.7%. Turning to `CN1CCN(c2ccncc2S(=O)(=O)N2CCCC2)CC1`, the binding (percent of control) was 102%.

In the case of `O=[N+]([O-])c1ccc(N2CCN(c3ccc(O)cc3)CC2)c(Cl)c1`, the binding (percent of control) is 101%. Consider `C=CCOc1cccc(C2C(C(=O)c3ccc(C)o3)=C(O)C(=O)N2CCN2CCOCC2)c1` (centres undefined), for which the binding (percent of control) is 102%.
